According to the supplement of paper PMC7411054:

Key:
Conditions in all cases: treatment time: 24 h
A549-ACTB-RAB5A [1] = test: lowest phenotypically active concentration; higher = less potent
Procedure, shortened: (§1)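 The reporter lines, fifteen in total and built by gene editing in A549, HepG2 and WPMY1 cells, used BFP for segmentation alongside GFP and RFP/FusionRed markers. Each was treated at 0.3, 1, 3 or 9 µM for 24 h in four wells and then imaged live, with live-cell features normalised to solvent control wells. Deviation meant ≥3 of 4 wells beyond the 95th percentile of control Euclidean distances; reproducibility meant a median replicate Pearson correlation above the 95th percentile of non-replicates. Only conditions meeting both were scored as phenotypically active.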

A549-GM130-SQSTM1 [2] = test: as above
Procedure, shortened: as §1

A549-TUBA1B-RELA [3] = test: as above
Procedure, shortened: as §1

HepG2-ACTB-RAB5A [4] = test: as above
Procedure, shortened: as §1

WPMY1-CANX-COX4 [5] = test: as above
Procedure, shortened: as §1

A549-ACTB-RAB5A [6] = test: phenotypically active (imaging signature differs from DMSO and reproducible) at any of 0.3-9 uM (binary (1 = active, 0 = inactive)); higher = active
Procedure, shortened: as §1

A549-CANX-COX4 = test: as above
Procedure, shortened: as §1

A549-GM130-SQSTM1 [7] = test: as above
Procedure, shortened: as §1

A549-TP53BP1-CLTA = test: as above
Procedure, shortened: as §1

A549-TUBA1B-RELA [8] = test: as above
Procedure, shortened: as §1

HepG2-ACTB-RAB5A [9] = test: as above
Procedure, shortened: as §1

HepG2-CANX-COX4 = test: as above
Procedure, shortened: as §1

HepG2-GM130-SQSTM1 = test: as above
Procedure, shortened: as §1

HepG2-TP53BP1-CLTA = test: as above
Procedure, shortened: as §1

HepG2-TUBA1B-RELA = test: as above
Procedure, shortened: as §1

WPMY1-ACTB-RAB5A = test: as above
Procedure, shortened: as §1

WPMY1-CANX-COX4 [10] = test: as above
Procedure, shortened: as §1

WPMY1-GM130-SQSTM1 = test: as above
Procedure, shortened: as §1

WPMY1-TP53BP1-CLTA = test: as above
Procedure, shortened: as §1

WPMY1-TUBA1B-RELA = test: as above
Procedure, shortened: as §1

CCCCNNC(=O)c1ccc(Br)cc1
3 µM: lowest phenotypically active concentration (A549-GM130-SQSTM1 [2]) | lowest phenotypically active concentration (A549-TUBA1B-RELA [3])
active: phenotypically active (A549-ACTB-RAB5A [6]) 1 | phenotypically active (A549-CANX-COX4) 1 | phenotypically active (A549-GM130-SQSTM1 [7]) 1 | phenotypically active (A549-TP53BP1-CLTA) 1 | phenotypically active (A549-TUBA1B-RELA [8]) 1 | phenotypically active (HepG2-ACTB-RAB5A [9]) 1 | phenotypically active (HepG2-CANX-COX4) 1 | phenotypically active (HepG2-GM130-SQSTM1) 1 | phenotypically active (HepG2-TP53BP1-CLTA) 1 | phenotypically active (HepG2-TUBA1B-RELA) 1 | phenotypically active (WPMY1-CANX-COX4 [10]) 1 | phenotypically active (WPMY1-GM130-SQSTM1) 1 | phenotypically active (WPMY1-TP53BP1-CLTA) 1 | phenotypically active (WPMY1-TUBA1B-RELA) 1
1 µM: lowest phenotypically active concentration (A549-ACTB-RAB5A [1]) | lowest phenotypically active concentration (HepG2-ACTB-RAB5A [4])
9 µM: lowest phenotypically active concentration (WPMY1-CANX-COX4 [5])
inactive: phenotypically active (WPMY1-ACTB-RAB5A) 0

Cn1cnc2c(F)c(Nc3ccc(Br)cc3Cl)c(C(=O)NOCCO)cc21 [selumetinib]
inactive: phenotypically active (WPMY1-CANX-COX4 [10]) 0 | phenotypically active (WPMY1-TUBA1B-RELA) 0
≤ 0.3 µM: lowest phenotypically active concentration (A549-ACTB-RAB5A [1]) | lowest phenotypically active concentration (A549-GM130-SQSTM1 [2]) | lowest phenotypically active concentration (A549-TUBA1B-RELA [3]) | lowest phenotypically active concentration (HepG2-ACTB-RAB5A [4])
active: phenotypically active (A549-ACTB-RAB5A [6]) 1 | phenotypically active (A549-CANX-COX4) 1 | phenotypically active (A549-GM130-SQSTM1 [7]) 1 | phenotypically active (A549-TP53BP1-CLTA) 1 | phenotypically active (A549-TUBA1B-RELA [8]) 1 | phenotypically active (HepG2-ACTB-RAB5A [9]) 1 | phenotypically active (HepG2-CANX-COX4) 1 | phenotypically active (HepG2-GM130-SQSTM1) 1 | phenotypically active (HepG2-TP53BP1-CLTA) 1 | phenotypically active (HepG2-TUBA1B-RELA) 1 | phenotypically active (WPMY1-ACTB-RAB5A) 1 | phenotypically active (WPMY1-GM130-SQSTM1) 1 | phenotypically active (WPMY1-TP53BP1-CLTA) 1

CCc1cc(-c2n[nH]c(C)c2-c2ccc3c(c2)OCCO3)c(O)cc1O
3 µM: lowest phenotypically active concentration (A549-ACTB-RAB5A [1]) | lowest phenotypically active concentration (A549-GM130-SQSTM1 [2]) | lowest phenotypically active concentration (A549-TUBA1B-RELA [3]) | lowest phenotypically active concentration (HepG2-ACTB-RAB5A [4]) | lowest phenotypically active concentration (WPMY1-CANX-COX4 [5])
active: phenotypically active (A549-ACTB-RAB5A [6]) 1 | phenotypically active (A549-CANX-COX4) 1 | phenotypically active (A549-GM130-SQSTM1 [7]) 1 | phenotypically active (A549-TP53BP1-CLTA) 1 | phenotypically active (A549-TUBA1B-RELA [8]) 1 | phenotypically active (HepG2-ACTB-RAB5A [9]) 1 | phenotypically active (HepG2-CANX-COX4) 1 | phenotypically active (HepG2-GM130-SQSTM1) 1 | phenotypically active (HepG2-TP53BP1-CLTA) 1 | phenotypically active (HepG2-TUBA1B-RELA) 1 | phenotypically active (WPMY1-ACTB-RAB5A) 1 | phenotypically active (WPMY1-CANX-COX4 [10]) 1 | phenotypically active (WPMY1-GM130-SQSTM1) 1 | phenotypically active (WPMY1-TP53BP1-CLTA) 1 | phenotypically active (WPMY1-TUBA1B-RELA) 1

N=C(N)c1ccc(OCCCCCOc2ccc(C(=N)N)cc2)cc1 [pentamidine]
9 µM: lowest phenotypically active concentration (HepG2-ACTB-RAB5A [4])
1 µM: lowest phenotypically active concentration (A549-ACTB-RAB5A [1]) | lowest phenotypically active concentration (A549-GM130-SQSTM1 [2]) | lowest phenotypically active concentration (A549-TUBA1B-RELA [3])
active: phenotypically active (A549-ACTB-RAB5A [6]) 1 | phenotypically active (A549-CANX-COX4) 1 | phenotypically active (A549-GM130-SQSTM1 [7]) 1 | phenotypically active (A549-TP53BP1-CLTA) 1 | phenotypically active (A549-TUBA1B-RELA [8]) 1 | phenotypically active (HepG2-ACTB-RAB5A [9]) 1 | phenotypically active (HepG2-CANX-COX4) 1 | phenotypically active (HepG2-TP53BP1-CLTA) 1 | phenotypically active (HepG2-TUBA1B-RELA) 1 | phenotypically active (WPMY1-GM130-SQSTM1) 1
inactive: phenotypically active (HepG2-GM130-SQSTM1) 0 | phenotypically active (WPMY1-ACTB-RAB5A) 0 | phenotypically active (WPMY1-CANX-COX4 [10]) 0 | phenotypically active (WPMY1-TP53BP1-CLTA) 0 | phenotypically active (WPMY1-TUBA1B-RELA) 0

Cc1cc2c(F)c(Oc3ncnn4cc(OC[C@@H](C)O)c(C)c34)ccc2[nH]1 [brivanib]
active: phenotypically active (A549-ACTB-RAB5A [6]) 1 | phenotypically active (A549-CANX-COX4) 1 | phenotypically active (A549-GM130-SQSTM1 [7]) 1 | phenotypically active (A549-TP53BP1-CLTA) 1 | phenotypically active (A549-TUBA1B-RELA [8]) 1 | phenotypically active (HepG2-ACTB-RAB5A [9]) 1 | phenotypically active (HepG2-CANX-COX4) 1 | phenotypically active (HepG2-GM130-SQSTM1) 1 | phenotypically active (HepG2-TP53BP1-CLTA) 1 | phenotypically active (HepG2-TUBA1B-RELA) 1 | phenotypically active (WPMY1-ACTB-RAB5A) 1 | phenotypically active (WPMY1-CANX-COX4 [10]) 1 | phenotypically active (WPMY1-TP53BP1-CLTA) 1 | phenotypically active (WPMY1-TUBA1B-RELA) 1
9 µM: lowest phenotypically active concentration (A549-ACTB-RAB5A [1]) | lowest phenotypically active concentration (A549-GM130-SQSTM1 [2]) | lowest phenotypically active concentration (A549-TUBA1B-RELA [3]) | lowest phenotypically active concentration (HepG2-ACTB-RAB5A [4]) | lowest phenotypically active concentration (WPMY1-CANX-COX4 [5])
inactive: phenotypically active (WPMY1-GM130-SQSTM1) 0

COc1cc(O)cc(O)c1C(=O)/C=C/c1ccccc1 [Cardamonin]
active: phenotypically active (A549-ACTB-RAB5A [6]) 1 | phenotypically active (A549-CANX-COX4) 1 | phenotypically active (A549-GM130-SQSTM1 [7]) 1 | phenotypically active (A549-TP53BP1-CLTA) 1 | phenotypically active (A549-TUBA1B-RELA [8]) 1 | phenotypically active (HepG2-ACTB-RAB5A [9]) 1 | phenotypically active (HepG2-CANX-COX4) 1 | phenotypically active (HepG2-GM130-SQSTM1) 1 | phenotypically active (HepG2-TUBA1B-RELA) 1 | phenotypically active (WPMY1-ACTB-RAB5A) 1 | phenotypically active (WPMY1-CANX-COX4 [10]) 1 | phenotypically active (WPMY1-GM130-SQSTM1) 1 | phenotypically active (WPMY1-TP53BP1-CLTA) 1 | phenotypically active (WPMY1-TUBA1B-RELA) 1
9 µM: lowest phenotypically active concentration (A549-ACTB-RAB5A [1]) | lowest phenotypically active concentration (A549-GM130-SQSTM1 [2]) | lowest phenotypically active concentration (A549-TUBA1B-RELA [3]) | lowest phenotypically active concentration (HepG2-ACTB-RAB5A [4]) | lowest phenotypically active concentration (WPMY1-CANX-COX4 [5])
inactive: phenotypically active (HepG2-TP53BP1-CLTA) 0
